Legend:
Test in all cases: DAPPL (digital affinity profiling via proximity ligation, sequencing); 10 mM Tris-HCl pH 7.5, 50 mM NaCl, 1 mM DTT, 4% glycerol, room temperature, 30 min; GST-TFs on glutathione beads, 16-mer random dsDNA library, 0.1% formaldehyde crosslink after washing; high values mean tight binding
Conditions in all cases: protein: recombinant; tags: N-terminal GST; dsDNA, one strand shown
[1] = biological target: T1, ELK1 (Homo sapiens, UniProt P19419 1-428)
T1 sequence: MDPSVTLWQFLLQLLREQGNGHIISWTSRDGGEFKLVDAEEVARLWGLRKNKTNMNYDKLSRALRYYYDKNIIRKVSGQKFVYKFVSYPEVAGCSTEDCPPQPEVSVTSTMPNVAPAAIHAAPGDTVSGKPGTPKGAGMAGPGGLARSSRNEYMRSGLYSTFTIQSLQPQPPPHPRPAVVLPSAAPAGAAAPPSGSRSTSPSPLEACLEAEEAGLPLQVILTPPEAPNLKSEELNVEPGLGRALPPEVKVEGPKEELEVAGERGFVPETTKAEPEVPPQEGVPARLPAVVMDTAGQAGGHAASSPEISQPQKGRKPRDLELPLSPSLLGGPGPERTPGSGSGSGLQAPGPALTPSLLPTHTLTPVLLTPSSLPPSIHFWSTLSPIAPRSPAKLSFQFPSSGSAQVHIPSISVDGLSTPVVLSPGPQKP
In short: (§1)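 The binding signal reported is, for every hexamer, its read frequency for a factor over its read frequency for the tag-only sample. Reads came from pools of yeast-expressed, GST-fused human transcription factors on glutathione beads, barcoded with DNA and mixed with that sample, which were incubated with 200 nmole of a random double-stranded 16-mer DNA library in Tris/NaCl/DTT/glycerol buffer at room temperature for 30 min. After washing, the pools were crosslinked with 0.1% formaldehyde, proximity-ligated with BsaI/T4 ligase for 1 h at 37 °C, PCR-amplified and sequenced on an Illumina NextSeq500.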

[2] = biological target: T2, GABPA (Homo sapiens, UniProt Q06546 1-454)
T2 sequence: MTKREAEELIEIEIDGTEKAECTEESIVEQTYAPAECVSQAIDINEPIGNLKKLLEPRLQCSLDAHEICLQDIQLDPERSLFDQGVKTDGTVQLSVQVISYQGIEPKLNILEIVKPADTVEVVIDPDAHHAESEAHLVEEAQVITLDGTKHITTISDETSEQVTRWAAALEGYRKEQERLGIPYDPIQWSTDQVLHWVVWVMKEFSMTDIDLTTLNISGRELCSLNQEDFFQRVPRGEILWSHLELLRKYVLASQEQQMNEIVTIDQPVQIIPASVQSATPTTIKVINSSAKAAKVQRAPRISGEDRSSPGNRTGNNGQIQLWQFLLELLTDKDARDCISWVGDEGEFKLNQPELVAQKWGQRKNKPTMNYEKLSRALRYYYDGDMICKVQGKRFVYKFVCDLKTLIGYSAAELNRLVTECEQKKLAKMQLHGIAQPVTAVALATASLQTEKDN
In short: as §1

[3] = biological target: T3, ERG (Homo sapiens, UniProt P11308 1-479)
T3 sequence: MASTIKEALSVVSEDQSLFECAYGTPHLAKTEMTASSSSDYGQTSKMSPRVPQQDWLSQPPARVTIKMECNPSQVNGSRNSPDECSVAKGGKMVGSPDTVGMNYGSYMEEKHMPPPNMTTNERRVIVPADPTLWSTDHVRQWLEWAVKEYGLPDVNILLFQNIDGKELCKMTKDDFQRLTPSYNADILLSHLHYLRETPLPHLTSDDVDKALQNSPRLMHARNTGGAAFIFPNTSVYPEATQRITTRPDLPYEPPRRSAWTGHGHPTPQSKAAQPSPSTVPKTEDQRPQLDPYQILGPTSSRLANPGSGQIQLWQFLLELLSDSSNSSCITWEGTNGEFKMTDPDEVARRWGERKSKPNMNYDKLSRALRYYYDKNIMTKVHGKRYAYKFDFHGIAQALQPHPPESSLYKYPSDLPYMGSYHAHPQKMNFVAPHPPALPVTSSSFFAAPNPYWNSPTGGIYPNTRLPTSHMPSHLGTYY
In short: as §1

[4] = biological target: ELF1 (Homo sapiens, UniProt P32519 1-619)
In short: as §1

[5] = biological target: T4, EHF (Homo sapiens, UniProt Q9NZC4 1-300)
T4 sequence: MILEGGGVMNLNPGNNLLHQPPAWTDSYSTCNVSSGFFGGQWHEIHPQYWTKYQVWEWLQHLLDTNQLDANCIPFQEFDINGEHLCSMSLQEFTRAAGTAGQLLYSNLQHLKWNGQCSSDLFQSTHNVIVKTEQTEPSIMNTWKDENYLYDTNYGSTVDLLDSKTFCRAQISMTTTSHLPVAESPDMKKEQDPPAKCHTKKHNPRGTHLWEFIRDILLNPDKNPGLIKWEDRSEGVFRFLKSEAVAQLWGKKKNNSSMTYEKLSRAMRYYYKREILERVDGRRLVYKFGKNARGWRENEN
In short: as §1

[6] = biological target: T5, FEV (Homo sapiens, UniProt Q99581 1-238)
T5 sequence: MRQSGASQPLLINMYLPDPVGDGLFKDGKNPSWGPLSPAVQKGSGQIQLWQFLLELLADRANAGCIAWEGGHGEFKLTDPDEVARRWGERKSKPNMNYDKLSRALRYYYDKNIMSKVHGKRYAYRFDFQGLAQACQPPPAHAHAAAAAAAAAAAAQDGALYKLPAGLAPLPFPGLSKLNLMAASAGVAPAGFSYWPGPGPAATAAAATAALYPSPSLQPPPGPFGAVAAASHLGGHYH
In short: as §1

[7] = biological target: ETV5 (Homo sapiens, UniProt P41161 1-510)
In short: as §1

[8] = biological target: ELF4 (Homo sapiens, UniProt Q99607 1-663)
In short: as §1

[9] = biological target: T6, ELK4 (Homo sapiens, UniProt P28324-2 1-405)
T6 sequence: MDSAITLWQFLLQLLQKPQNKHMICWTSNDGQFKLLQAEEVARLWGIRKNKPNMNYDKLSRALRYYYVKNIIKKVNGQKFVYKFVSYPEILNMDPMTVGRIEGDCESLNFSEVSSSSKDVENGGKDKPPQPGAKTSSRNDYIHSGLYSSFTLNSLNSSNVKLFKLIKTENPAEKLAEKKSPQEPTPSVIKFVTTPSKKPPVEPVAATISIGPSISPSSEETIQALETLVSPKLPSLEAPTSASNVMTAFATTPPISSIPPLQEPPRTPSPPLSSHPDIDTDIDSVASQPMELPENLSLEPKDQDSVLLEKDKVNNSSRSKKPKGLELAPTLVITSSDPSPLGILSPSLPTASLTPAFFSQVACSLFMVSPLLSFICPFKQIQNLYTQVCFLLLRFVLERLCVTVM
In short: as §1

Chain of ETV5 (P41161 whole entry): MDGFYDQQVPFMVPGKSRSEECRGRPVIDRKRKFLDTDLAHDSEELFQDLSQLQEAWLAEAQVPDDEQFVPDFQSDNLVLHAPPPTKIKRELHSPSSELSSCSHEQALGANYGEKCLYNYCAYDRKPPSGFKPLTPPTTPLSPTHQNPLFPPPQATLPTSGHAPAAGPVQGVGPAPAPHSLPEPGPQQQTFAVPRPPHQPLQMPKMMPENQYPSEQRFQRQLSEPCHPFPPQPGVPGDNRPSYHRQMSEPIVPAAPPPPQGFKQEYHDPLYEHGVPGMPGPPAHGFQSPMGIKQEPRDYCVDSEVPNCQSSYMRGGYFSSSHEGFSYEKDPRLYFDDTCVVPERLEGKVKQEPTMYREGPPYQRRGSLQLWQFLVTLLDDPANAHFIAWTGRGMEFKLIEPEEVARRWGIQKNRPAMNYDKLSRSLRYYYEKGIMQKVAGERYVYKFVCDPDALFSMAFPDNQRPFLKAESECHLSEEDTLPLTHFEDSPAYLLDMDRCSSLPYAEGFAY
Chain of ELF1 (P32519 whole entry): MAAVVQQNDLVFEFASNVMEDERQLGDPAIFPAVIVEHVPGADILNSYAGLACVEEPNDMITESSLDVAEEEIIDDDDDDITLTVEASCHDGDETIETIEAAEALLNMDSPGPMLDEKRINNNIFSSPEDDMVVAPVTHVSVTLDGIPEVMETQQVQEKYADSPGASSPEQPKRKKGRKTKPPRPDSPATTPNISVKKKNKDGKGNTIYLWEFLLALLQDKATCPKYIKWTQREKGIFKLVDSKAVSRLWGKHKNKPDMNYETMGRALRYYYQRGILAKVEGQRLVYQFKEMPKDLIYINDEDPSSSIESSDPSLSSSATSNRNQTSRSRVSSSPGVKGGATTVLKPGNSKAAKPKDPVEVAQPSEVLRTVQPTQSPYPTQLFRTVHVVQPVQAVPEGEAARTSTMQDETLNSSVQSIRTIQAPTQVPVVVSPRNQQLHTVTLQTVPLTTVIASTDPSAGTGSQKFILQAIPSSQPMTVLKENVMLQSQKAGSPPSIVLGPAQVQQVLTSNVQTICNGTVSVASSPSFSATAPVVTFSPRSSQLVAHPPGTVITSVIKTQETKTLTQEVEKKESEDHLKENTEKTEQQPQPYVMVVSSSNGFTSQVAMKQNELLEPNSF
Chain of ELF4 (Q99607 whole entry): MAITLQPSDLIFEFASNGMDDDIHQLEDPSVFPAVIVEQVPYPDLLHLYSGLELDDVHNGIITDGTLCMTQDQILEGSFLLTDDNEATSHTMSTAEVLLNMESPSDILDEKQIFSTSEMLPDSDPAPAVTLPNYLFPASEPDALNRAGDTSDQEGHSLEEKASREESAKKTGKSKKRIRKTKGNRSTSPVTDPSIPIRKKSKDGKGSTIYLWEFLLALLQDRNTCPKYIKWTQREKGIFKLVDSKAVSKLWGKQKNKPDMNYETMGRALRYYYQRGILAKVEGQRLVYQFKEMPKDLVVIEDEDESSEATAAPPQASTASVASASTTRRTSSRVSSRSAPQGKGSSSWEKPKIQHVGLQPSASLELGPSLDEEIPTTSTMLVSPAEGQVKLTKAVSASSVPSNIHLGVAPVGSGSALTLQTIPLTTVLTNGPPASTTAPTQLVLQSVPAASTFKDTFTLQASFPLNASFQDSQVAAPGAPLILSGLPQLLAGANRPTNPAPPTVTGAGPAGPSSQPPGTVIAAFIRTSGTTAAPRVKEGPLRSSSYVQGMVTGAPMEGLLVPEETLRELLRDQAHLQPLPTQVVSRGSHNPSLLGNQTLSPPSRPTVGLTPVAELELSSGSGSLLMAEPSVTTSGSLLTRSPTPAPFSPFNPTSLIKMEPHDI

GTGCAT
binding signal [1]: 1.05 fold enrichment (6-mer frequency, TF over GST control)
binding signal [2]: 1.1 fold enrichment (6-mer frequency, TF over GST control)
binding signal [3]: 1.06 fold enrichment (6-mer frequency, TF over GST control)
binding signal [4]: 1.01 fold enrichment (6-mer frequency, TF over GST control)
binding signal [5]: 1.07 fold enrichment (6-mer frequency, TF over GST control)
binding signal [6]: 1.06 fold enrichment (6-mer frequency, TF over GST control)
binding signal [7]: 1.13 fold enrichment (6-mer frequency, TF over GST control)
binding signal [8]: 1.08 fold enrichment (6-mer frequency, TF over GST control)
binding signal [9]: 1.08 fold enrichment (6-mer frequency, TF over GST control)
